NIH3T3 tox: Cytotoxic Profiling in NIH 3T3 Cell Line of Diverse Libraries Using Quantitative High-Throughput Screening; 94,000 compounds, 4.3% hits; Potency, µM (series often up to 96.7 µM), for the others: at the highest dose activity change, negative = cytotoxicity, usual class: inhibitors; NIH 3T3 viability, CellTiter-Glo ATP luminescence, 48-72 h; also: nearly all actives have a fitted effect of over 55% in size
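ATP-dependent luminescence (CellTiter-Glo) served as the viability signal for NIH 3T3 cells treated with compound for 48 or 72 hr at 37 °C.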
FLuc inh: Firefly luciferase inhibition profiling of diverse chemical library using quantitative high-throughput screening; Luciferin 4-monooxygenase (Photinus pyralis), P08659; purified P. pyralis luciferase, luminescence, biochemical; Potency, µM (highest dose often 115 µM), hits mostly inhibitors; 76,000 compounds, 2.5% hits; AID 1347043, 2019; also: nearly all actives have a fitted effect of over 65% in size
Target sequence (P08659 whole entry, looked up): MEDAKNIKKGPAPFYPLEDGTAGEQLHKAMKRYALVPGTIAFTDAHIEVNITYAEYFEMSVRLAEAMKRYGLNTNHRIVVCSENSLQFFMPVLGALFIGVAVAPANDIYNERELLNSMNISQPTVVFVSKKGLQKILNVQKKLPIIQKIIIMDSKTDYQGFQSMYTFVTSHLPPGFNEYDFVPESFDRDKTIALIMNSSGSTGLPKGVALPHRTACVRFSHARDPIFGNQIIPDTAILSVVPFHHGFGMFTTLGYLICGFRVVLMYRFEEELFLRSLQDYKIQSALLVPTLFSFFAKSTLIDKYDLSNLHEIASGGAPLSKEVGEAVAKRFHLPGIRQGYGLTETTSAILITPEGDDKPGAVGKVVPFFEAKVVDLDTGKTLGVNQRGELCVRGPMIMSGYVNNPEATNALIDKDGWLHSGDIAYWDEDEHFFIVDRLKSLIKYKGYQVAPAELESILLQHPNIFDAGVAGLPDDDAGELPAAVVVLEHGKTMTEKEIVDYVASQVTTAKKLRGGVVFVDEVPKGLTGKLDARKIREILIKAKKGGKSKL
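Biochemical qHTS: compound (6-point titration) added to 10uM D-luciferin plus 10uM ATP in Tris acetate pH 7.5 buffer with Mg, Tween-20 and BSA, then purified enzyme at 10nM; light output imaged.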
NPR1 antag: Natriuretic polypeptide receptor (hNpr1) antagonism - Primary qHTS; 76,000 compounds, 1.6% hits; Atrial natriuretic peptide receptor 1 (Homo sapiens), P16066; Potency, µM (titrated, usually from 46.3 µM), inactives show at the highest dose activity change, negative = inhibition, most hits filed as inhibitors; HEK293 hNpr1 GloSensor cGMP, ANP-stimulated luminescence; calls by dose curve; also: nearly all actives have a fitted effect of over 60% in size
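Compound pre-incubated 30 min at room temperature on GloSensor-loaded HEK293 cells stably carrying hNpr1 and the pGS-40F cGMP biosensor. Stimulation uses hNppA at 0.1 nM final; luminescence is taken at baseline and 20 min post-agonist.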
HEK cytotox: Cytotoxic Profiling in HEK 293 Cell Line of Diverse Libraries Using Quantitative High-Throughput Screening. Potency, µM (doses to about 115 µM), inactives show at the highest dose activity change, negative = cytotoxicity, most hits filed as inhibitors. AID 1345083, 2018. 94,000 compounds, 6.6% hits. HEK 293 viability, ATP luminescence (CellTiter-Glo), 48-72 h; also: nearly all actives have a fitted effect of over 60% in size
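HEK 293 seeded at 250 cells/well receive compound via pintool. After 48 or 72 hr at 37 degree Celsius, 5% CO2 and 95% humidity, CellTiter-Glo is dispensed and luminescence read following 10 min at room temperature.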
An asterisk follows results filed as active; i = inactive; ? = inconclusive; . = not tested or not shown; [ ] = another dose, or the depositor's remark. This is a sample that favours compounds with a hit; in the whole collection about 11% have one here. Unless noted, calls follow the shape of the dose curve; as a rule, active = well fitted curve in the direction sought with a large enough effect; inconclusive = small, poorly fitted or top-dose-only effect, or another doubt; inactive = no such curve, though single readings can be large; an effect the other way counts as inactive or inconclusive. % is scaled to controls: 0 for no effect and ±100 for the full control effect; potency is read from the fitted curve at half-maximal effect.

SMILES | NIH3T3 tox | FLuc inh | NPR1 antag | HEK cytotox
CN(Cc1ccc(F)cc1)Cc1ccc(-c2ccccc2)cc1 | -9%[138 µM] | i | 0%[70.6 µM] | 0%[172 µM]
Cc1cnc(C(=O)N[C@@H]2CCC[C@@H]2C(=O)N2CCC(Cc3ccccc3)CC2)cn1 | -25% | i | 3% | ?
C=CCN(Cc1nc(-c2cccc(Cl)c2)oc1C)C1CCS(=O)(=O)C1 (stereo unspecified) | -28% | i | 0% | -11%
Cn1ncc2c(C(=O)NCCc3ccc(Cl)cc3)cc(-c3cccnc3)nc21 | ? | . | . | 32µM*
Cc1ccc(CNC(=O)c2ccc(-c3ccc(N4CCSCC4)nc3)cc2)o1 | ? | 28µM* | -26% | ?
FC(F)(F)c1ccc2nc([C@H]3CCN(CC4CC4)C3)[nH]c2c1 | ? | 28µM* | -6%[70.6 µM] | ?
COc1cccc(CN2CC3(CCN(C)C3)c3cc(C(=O)NC4CCCCC4)ccc32)c1 (stereo unspecified) | 25µM* | i | -10%[70.6 µM] | 56µM*
COc1cccc(C(=O)Nc2ccc3ncnc(N4CCCCC4)c3c2)c1 | ? | i | -22% | ?
Cc1nn(-c2ccccc2)c2c1C(C)N(C1CCN(C(=O)c3cccc(C(F)(F)F)c3)C1)C2=O (stereo unspecified) | ? | . | . | 35µM*
O=C1N2CCCC2CN1C1CCN(Cc2ccc(C(F)(F)F)cc2)CC1 (stereo unspecified) | ? | i | ? | 40µM*
COCC1CN(Cc2ccccc2C(F)(F)F)CC12CCNCC2 (stereo unspecified) | ? | i | -3% | ?
COc1cc(CNC(=O)c2cccc3c2CCN3C(=O)C2CC2)cc(OC)c1 | -17% | i | -12% | 45µM*
O=C(NCC1CCCCC1)C1CCc2nnc(-c3cccc(C(F)(F)F)c3)n21 (stereo unspecified) | -26% | . | . | -16%
COc1ccc(-c2noc(Nc3ccc(OC)cc3OC)n2)cc1 | -29% | 25µM* | -2% | ?
OC(c1cccc(C(F)(F)F)c1)c1nc(Nc2ccccc2)n[nH]1 (stereo unspecified) | ? | i | -20%[70.6 µM] | 89µM*
Cc1nn(-c2ccc(F)cc2)c(Oc2ccccc2F)c1CCC(=O)NCC1CC1 | ? | i | -23% | 50µM*
O=C(c1ccncc1)N1CCCC2(CNc3ncccc3[S+](=O)([O-])N2)C1 (stereo unspecified) | ? | . | . | 3%
O=C(c1ccc2c(c1)OCO2)N1CCC(n2cc(-c3nc(-c4ccccc4)no3)nn2)C1 (stereo unspecified) | -43% | ? | 13µM* | ?
Cc1nnc2ccc(N3CCCN(C(=O)c4cccc(C(F)(F)F)c4)CC3)nn12 | ? | . | . | 0%
CCOc1ccc(C(=O)NCCn2ccn3nc(-c4cc(C)ccc4C)cc3c2=O)cc1 | -25% | i | 2% | ?
COc1cccc2c1OCCCN(c1cc(C3CC(O)C3)nc(N)n1)C2 (stereo unspecified) | 13µM* | i | -30% | ?
COCCNC(=O)C1CCN(c2nccc(Nc3ccccc3F)n2)CC1 | ? | . | . | 5%
COc1ccccc1-n1c(=O)c(C(=O)NCc2ccccc2F)nc2cccnc21 | -12% | . | . | i
O=c1cc(N2CCOCC2)oc2c(-c3ccccc3F)nccc12 | 8.9µM* | i | 15%[70.6 µM] | ?
O=C(Nc1ccccc1)C1CCN(C(=O)c2ncn3c2COC(c2ccc(F)cc2)C3)CC1 (stereo unspecified) | -2% | ? | -7% | 4%
SMILES | NIH3T3 tox | FLuc inh | NPR1 antag | HEK cytotox
O=C(Cc1ccc(N(Cc2cccc(F)c2)C(=O)c2ccco2)cc1)NCc1ccco1 | ? | i | 0% | 89µM*
O=c1c2nc(Nc3ccc(C(F)(F)F)cc3)ccc2ncn1C1CC1 | ? | 63µM* | -24%[70.6 µM] | ?
COc1ccc(CN2Cc3[nH]cnc3C[C@H]2c2nc(-c3ccccn3)no2)cc1 | ? | 35µM* | -18%[70.6 µM] | ?
O=C(c1ccc2cc[nH]c2c1)N1CCC(N2CC(OCC3CC3)C23CCCCC3)CC1 (stereo unspecified) | ? | i | 2% | 50µM*
CC(C)CC(=O)N1CCC(Oc2nccnc2N(C)C)C1 (stereo unspecified) | 3% | 32µM* | 3% | -5%
O=C(Nc1ccccc1)N1CCN(C(=O)c2nc3cccnc3n(C3CCCC3)c2=O)CC1 | ? | . | . | -25%
CCN1CCN(C(=O)c2ccc3c(c2)n(Cc2cccc(F)c2)c(=O)c2ccnn23)CC1 | -21% | i | 3% | -20%
O=C(Nc1ccc(C(F)(F)F)cc1)N[C@H]1[C@H](O)[C@H](O)C[C@@H]1c1ccccc1 | 79µM* | i | -13%[70.6 µM] | ?
O=C1COCC2(CN1Cc1cccc(OC(F)(F)F)c1)CN(c1ccccn1)C2 | -16%[138 µM] | i | -2%[70.6 µM] | ?
CC(=O)N1CCN(C(=O)c2nc3sccn3c2-c2ccc(C(F)(F)F)cc2)CC1 | -18% | . | . | i
CN(C)[C@@H]1CN(C(=O)CC2CCCCC2)CC[C@@H]1CO | -12% | . | . | -7%
O=C(O)CCC(=O)N1CCC2(CC1)Cc1ccccc1N(C(=O)c1ccc(Cl)cc1)C2 | 32µM* | . | . | i
O=C(Nc1cccnc1)c1nc2c(o1)CCN(Cc1ccc(F)c(F)c1)CC2 | ? | 71µM* | 28µM* | ?
Cc1ccccc1C(=O)NC1CCN(Cc2cccc(-c3ccc(F)c(F)c3)c2)CC1 | ? | . | . | 50µM*
O=C(CCC[C@H]1NC[C@@H]2C[C@H]1CN(Cc1ccccc1)C2)Nc1cccc(F)c1 | ? | i | -3% | ?
O=C(NCCc1ccc(F)cc1)C1CCN(Cc2ccccc2-c2ccccc2F)CC1 | 35µM* | . | . | 28µM*
Cc1ccc(C(=O)N2CCCC(N3C(=O)c4c(c(C)nn4-c4ccccc4)C3C(C)C)C2)cc1 (stereo unspecified) | ? | . | . | 45µM*
COCC1CN(C2CCC2)CC12CCN(C(=O)c1ccc(F)c(F)c1)CC2 (stereo unspecified) | ? | i | -21% | ?
CCNC(=O)c1coc(COc2ccc3c(c2)C(c2cccc(C)c2)N(C(=O)C2CC2)CC3)n1 (stereo unspecified) | ? | i | ? | ?
COc1ccccc1Nc1ncc2c(n1)CN(C(=O)c1ccc(Oc3ccccc3)cc1)CCN2 | ? | i | -4% | 35µM*
COCc1nc2nc(-c3ccccc3)c(-c3ccccc3OC)cc2n1C | ? | i | ? | ?
O=C(N1CCC(Cc2noc(-c3ccc(F)cc3)n2)C1)C1(c2ccccc2)CC1 (stereo unspecified) | ? | . | . | 40µM*
COc1ccc(-c2cc3c(=O)n(CCNC(=O)Cc4ccc(C)cc4)ccn3n2)cc1 | -27% | ? | ? | ?

Source: PubChem BioAssay
